# Experimental data reported in PMC11006913.
# Changes are numbered by the printed parent chain.
# Legend:
# Experiment in all cases: PBM; 200 nM protein, PBS
# Conditions in all cases: dsDNA, one strand shown
# VENTX [1] = target: T1, VENTX (Homo sapiens, UniProt O95231 78-163, R121Q)
# T1 sequence: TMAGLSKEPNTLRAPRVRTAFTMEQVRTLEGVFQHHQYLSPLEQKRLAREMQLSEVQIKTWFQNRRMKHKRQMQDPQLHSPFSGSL
# VENTX [2] = target: T2, VENTX (Homo sapiens, UniProt O95231 78-163)
# T2 sequence: T1 sequence with Q44R
# HOXC10 [3] = target: HOXC10 (Homo sapiens, UniProt Q9NYD6 254-340)
# Chain of HOXC10 (Homo sapiens, UniProt Q9NYD6 254-340) (Q9NYD6 254-340): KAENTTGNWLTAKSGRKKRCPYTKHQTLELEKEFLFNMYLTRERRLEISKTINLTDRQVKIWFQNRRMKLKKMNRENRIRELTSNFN
# VENTX [4] = target: T3, VENTX (Homo sapiens, UniProt O95231 78-163, Y115F)
# T3 sequence: T1 sequence with Y38F, Q44R
# HOXC10 [5] = target: HOXC10 (Homo sapiens, UniProt Q9NYD6 254-340, K271E)
# Chain of HOXC10 (Homo sapiens, UniProt Q9NYD6 254-340, K271E) (Q9NYD6 254-340 K271E): as the sequence (Q9NYD6 254-340) above, with K18E counted along it
# PAX4 [6] = target: T4, PAX4 (Homo sapiens, UniProt O43316 9-242, R200K)
# T4 sequence: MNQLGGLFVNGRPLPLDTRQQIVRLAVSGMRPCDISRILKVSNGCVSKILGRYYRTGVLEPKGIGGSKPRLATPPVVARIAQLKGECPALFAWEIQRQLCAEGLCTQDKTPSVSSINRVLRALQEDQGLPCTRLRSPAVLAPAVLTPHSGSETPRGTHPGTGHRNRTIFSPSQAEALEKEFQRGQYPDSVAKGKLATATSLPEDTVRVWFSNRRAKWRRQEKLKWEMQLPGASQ
# PAX4 [7] = target: T5, PAX4 (Homo sapiens, UniProt O43316 9-242)
# T5 sequence: T4 sequence with K192R
# MSX2 = MSX2 (Homo sapiens, UniProt P35548 130-214, R199I)
# Chain of MSX2 (P35548 130-214 R199I): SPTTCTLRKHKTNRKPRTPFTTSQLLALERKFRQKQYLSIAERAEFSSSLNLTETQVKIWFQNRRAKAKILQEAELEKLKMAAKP
# PAX4 [8] = target: T6, PAX4 (Homo sapiens, UniProt O43316 9-242, R200Q)
# T6 sequence: T4 sequence with K192Q
# PAX4 [9] = target: T7, PAX4 (Homo sapiens, UniProt O43316 9-242, F177V)
# T7 sequence: T4 sequence with F169V, K192R
# PAX4 [10] = target: T8, PAX4 (Homo sapiens, UniProt O43316 9-242, F177Y)
# T8 sequence: T4 sequence with F169Y, K192R
# PAX4 [11] = target: T9, PAX4 (Homo sapiens, UniProt O43316 9-242, R227W)
# T9 sequence: T4 sequence with K192R, R219W
# HOXB6 [12] = target: HOXB6 (Homo sapiens, UniProt P17509 132-218, K202E)
# Chain of HOXB6 (Homo sapiens, UniProt P17509 132-218, K202E) (P17509 132-218 K202E): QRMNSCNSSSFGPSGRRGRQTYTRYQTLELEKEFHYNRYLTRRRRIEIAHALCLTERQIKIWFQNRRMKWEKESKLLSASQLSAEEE
# HOXA2 [13] = target: HOXA2 (Homo sapiens, UniProt O43364 129-215, R185T)
# Chain of HOXA2 (Homo sapiens, UniProt O43364 129-215, R185T) (O43364 129-215 R185T): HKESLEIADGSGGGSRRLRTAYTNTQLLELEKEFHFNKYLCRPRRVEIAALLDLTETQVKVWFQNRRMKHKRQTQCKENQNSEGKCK
# PITX2 = PITX2 (Homo sapiens, UniProt Q99697 72-157)
# HOXA2 [14] = target: HOXA2 (Homo sapiens, UniProt O43364 129-215, R185K)
# Chain of HOXA2 (Homo sapiens, UniProt O43364 129-215, R185K) (O43364 129-215 R185K): as the sequence (O43364 129-215 R185T) above, with T57K counted along it
# HOXA2 [15] = target: HOXA2 (Homo sapiens, UniProt O43364 129-215, Y150S)
# Chain of HOXA2 (Homo sapiens, UniProt O43364 129-215, Y150S) (O43364 129-215 Y150S): as the sequence (O43364 129-215 R185T) above, with Y22S, T57R counted along it
# HOXA2 [16] = target: HOXA2 (Homo sapiens, UniProt O43364 129-215)
# Chain of HOXA2 (Homo sapiens, UniProt O43364 129-215) (O43364 129-215): as the sequence (O43364 129-215 R185T) above, with T57R counted along it
# HOXB6 [17] = target: HOXB6 (Homo sapiens, UniProt P17509 132-218)
# Chain of HOXB6 (Homo sapiens, UniProt P17509 132-218) (P17509 132-218): as the sequence (P17509 132-218 K202E) above, with E71K counted along it
# HOXA7 [18] = target: HOXA7 (Homo sapiens, UniProt P31268 116-202)
# Chain of HOXA7 (Homo sapiens, UniProt P31268 116-202) (P31268 116-202): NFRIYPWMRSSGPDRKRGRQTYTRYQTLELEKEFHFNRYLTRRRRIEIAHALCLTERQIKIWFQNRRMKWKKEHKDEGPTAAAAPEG
# HOXA7 [19] = target: HOXA7 (Homo sapiens, UniProt P31268 116-202, W177C)
# Chain of HOXA7 (Homo sapiens, UniProt P31268 116-202, W177C) (P31268 116-202 W177C): as the sequence (P31268 116-202) above, with W62C counted along it
sequence,measurement,setting,value
GAGTTCCC,binding signal,VENTX [1],"8.1 upbm affinity estimate (log intensity, higher = more binding, comparable within an allelic series)"
same,binding signal,VENTX [2],"8.23 upbm affinity estimate (log intensity, higher = more binding, comparable within an allelic series)"
same,binding signal,HOXC10 [3],"9.93 upbm affinity estimate (log intensity, higher = more binding, comparable within an allelic series)"
same,binding signal,VENTX [4],"8.22 upbm affinity estimate (log intensity, higher = more binding, comparable within an allelic series)"
same,binding signal,HOXC10 [5],"10 upbm affinity estimate (log intensity, higher = more binding, comparable within an allelic series)"
CGATTAAC,binding signal,VENTX [1],"11.4 upbm affinity estimate (log intensity, higher = more binding, comparable within an allelic series)"
same,binding signal,VENTX [2],"12.4 upbm affinity estimate (log intensity, higher = more binding, comparable within an allelic series)"
same,binding signal,VENTX [4],"11.3 upbm affinity estimate (log intensity, higher = more binding, comparable within an allelic series)"
ACCCGTGC,binding signal,VENTX [1],"8.15 upbm affinity estimate (log intensity, higher = more binding, comparable within an allelic series)"
same,binding signal,VENTX [2],"8.32 upbm affinity estimate (log intensity, higher = more binding, comparable within an allelic series)"
same,binding signal,VENTX [4],"8.18 upbm affinity estimate (log intensity, higher = more binding, comparable within an allelic series)"
AGCCCGGA,binding signal,VENTX [1],"8.11 upbm affinity estimate (log intensity, higher = more binding, comparable within an allelic series)"
same,binding signal,VENTX [2],"7.92 upbm affinity estimate (log intensity, higher = more binding, comparable within an allelic series)"
same,binding signal,VENTX [4],"8.12 upbm affinity estimate (log intensity, higher = more binding, comparable within an allelic series)"
ACCAATCA,binding signal,VENTX [1],"9.98 upbm affinity estimate (log intensity, higher = more binding, comparable within an allelic series)"
same,binding signal,VENTX [2],"10.7 upbm affinity estimate (log intensity, higher = more binding, comparable within an allelic series)"
same,binding signal,PAX4 [6],"10.5 upbm affinity estimate (log intensity, higher = more binding, comparable within an allelic series)"
same,binding signal,PAX4 [7],"10.6 upbm affinity estimate (log intensity, higher = more binding, comparable within an allelic series)"
same,binding signal,MSX2,"10.9 upbm affinity estimate (log intensity, higher = more binding, comparable within an allelic series)"
same,binding signal,PAX4 [8],"10.7 upbm affinity estimate (log intensity, higher = more binding, comparable within an allelic series)"
same,binding signal,PAX4 [9],"9.96 upbm affinity estimate (log intensity, higher = more binding, comparable within an allelic series)"
same,binding signal,PAX4 [10],"10.1 upbm affinity estimate (log intensity, higher = more binding, comparable within an allelic series)"
same,binding signal,PAX4 [11],"10 upbm affinity estimate (log intensity, higher = more binding, comparable within an allelic series)"
AAGTAAAC,binding signal,VENTX [1],"9.37 upbm affinity estimate (log intensity, higher = more binding, comparable within an allelic series)"
same,binding signal,VENTX [2],"9.73 upbm affinity estimate (log intensity, higher = more binding, comparable within an allelic series)"
AGGGGGCG,binding signal,VENTX [1],"8.25 upbm affinity estimate (log intensity, higher = more binding, comparable within an allelic series)"
same,binding signal,VENTX [2],"8.25 upbm affinity estimate (log intensity, higher = more binding, comparable within an allelic series)"
same,binding signal,HOXC10 [3],"10 upbm affinity estimate (log intensity, higher = more binding, comparable within an allelic series)"
same,binding signal,VENTX [4],"8.23 upbm affinity estimate (log intensity, higher = more binding, comparable within an allelic series)"
same,binding signal,HOXB6 [12],"9 upbm affinity estimate (log intensity, higher = more binding, comparable within an allelic series)"
same,binding signal,HOXA2 [13],"7.3 upbm affinity estimate (log intensity, higher = more binding, comparable within an allelic series)"
same,binding signal,PITX2,"8.12 upbm affinity estimate (log intensity, higher = more binding, comparable within an allelic series)"
same,binding signal,HOXA2 [14],"10.2 upbm affinity estimate (log intensity, higher = more binding, comparable within an allelic series)"
same,binding signal,HOXC10 [5],"9.95 upbm affinity estimate (log intensity, higher = more binding, comparable within an allelic series)"
same,binding signal,HOXA2 [15],"10.3 upbm affinity estimate (log intensity, higher = more binding, comparable within an allelic series)"
same,binding signal,HOXA2 [16],"7.28 upbm affinity estimate (log intensity, higher = more binding, comparable within an allelic series)"
same,binding signal,HOXB6 [17],"8.93 upbm affinity estimate (log intensity, higher = more binding, comparable within an allelic series)"
GCGGGTCC,binding signal,VENTX [1],"8.12 upbm affinity estimate (log intensity, higher = more binding, comparable within an allelic series)"
same,binding signal,VENTX [2],"8.25 upbm affinity estimate (log intensity, higher = more binding, comparable within an allelic series)"
same,binding signal,HOXC10 [3],"10 upbm affinity estimate (log intensity, higher = more binding, comparable within an allelic series)"
same,binding signal,VENTX [4],"8.16 upbm affinity estimate (log intensity, higher = more binding, comparable within an allelic series)"
same,binding signal,HOXC10 [5],"10 upbm affinity estimate (log intensity, higher = more binding, comparable within an allelic series)"
CCCCATTA,binding signal,VENTX [1],"11.5 upbm affinity estimate (log intensity, higher = more binding, comparable within an allelic series)"
same,binding signal,VENTX [2],"12.3 upbm affinity estimate (log intensity, higher = more binding, comparable within an allelic series)"
same,binding signal,VENTX [4],"11.3 upbm affinity estimate (log intensity, higher = more binding, comparable within an allelic series)"
CTGGCAGC,binding signal,VENTX [1],"8.09 upbm affinity estimate (log intensity, higher = more binding, comparable within an allelic series)"
same,binding signal,VENTX [2],"8.14 upbm affinity estimate (log intensity, higher = more binding, comparable within an allelic series)"
same,binding signal,VENTX [4],"8.07 upbm affinity estimate (log intensity, higher = more binding, comparable within an allelic series)"
ACCTATTA,binding signal,VENTX [1],"11.4 upbm affinity estimate (log intensity, higher = more binding, comparable within an allelic series)"
same,binding signal,VENTX [2],"12 upbm affinity estimate (log intensity, higher = more binding, comparable within an allelic series)"
same,binding signal,VENTX [4],"11.1 upbm affinity estimate (log intensity, higher = more binding, comparable within an allelic series)"
GGCCATTA,binding signal,VENTX [1],"11.6 upbm affinity estimate (log intensity, higher = more binding, comparable within an allelic series)"
same,binding signal,VENTX [2],"12.3 upbm affinity estimate (log intensity, higher = more binding, comparable within an allelic series)"
same,binding signal,HOXA7 [18],"11.2 upbm affinity estimate (log intensity, higher = more binding, comparable within an allelic series)"
same,binding signal,VENTX [4],"11.4 upbm affinity estimate (log intensity, higher = more binding, comparable within an allelic series)"
same,binding signal,HOXB6 [12],"9.75 upbm affinity estimate (log intensity, higher = more binding, comparable within an allelic series)"
same,binding signal,HOXA7 [19],"8.67 upbm affinity estimate (log intensity, higher = more binding, comparable within an allelic series)"
same,binding signal,HOXB6 [17],"11.8 upbm affinity estimate (log intensity, higher = more binding, comparable within an allelic series)"
